Most compounds without a hit are left out; they make up all but 2.6% or so of the library.
mut p53 react – restores mutant p53 pathway signaling in SW480 cells; SW480 PUMA-promoter luciferase, p53 mutant reactivation; activation, % at 9.98 µM; actives 1.5% (n = 28,000); AID 624151; in the data active = activation above about 52%
NFkB SMM – binds human NF-kappa-B p105 on microarray; Small molecule microarray, anti-His fluorescence binding; calls only; actives 1.3% (n = 17,000);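 active = spot fluorescence over background significantly raised, with a chance value under 7% in all four replicate spots of the compound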;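 also: probe protein is his-tagged human p50 processed subunit at 1 µg/ml; raw spot fluorescence signals with no normalization applied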
Myc binder – binds human c-Myc on microarray; P01106; calls only; actives 1.5% (n = 17,000); small molecule microarray, His-c-Myc binding, anti-His fluorescence;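 active = spot fluorescence over background with P-value below 7% in all four replicate spots, showing protein binding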;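 also: score is binary with 100 for all four spots passing and 0 otherwise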
Target sequence (P01106 whole entry, looked up): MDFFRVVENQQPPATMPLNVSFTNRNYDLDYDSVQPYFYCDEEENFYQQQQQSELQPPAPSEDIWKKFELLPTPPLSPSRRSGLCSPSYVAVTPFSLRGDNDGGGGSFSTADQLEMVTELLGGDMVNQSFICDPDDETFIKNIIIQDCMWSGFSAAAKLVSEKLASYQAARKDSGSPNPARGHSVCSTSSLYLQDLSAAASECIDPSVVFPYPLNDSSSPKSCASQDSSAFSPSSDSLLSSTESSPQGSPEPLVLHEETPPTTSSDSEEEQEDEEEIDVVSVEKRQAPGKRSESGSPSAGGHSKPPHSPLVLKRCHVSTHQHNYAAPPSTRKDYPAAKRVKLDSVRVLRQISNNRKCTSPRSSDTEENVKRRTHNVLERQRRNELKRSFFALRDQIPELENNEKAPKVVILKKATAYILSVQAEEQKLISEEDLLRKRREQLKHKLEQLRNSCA
mut p53 SMM – mutant p53 (human) binding; small molecule microarray binding, anti-GST fluorescence; calls only; actives 0.4% (n = 17,000); AID 624136;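 active = compounds whose four printed spots each glow above background more than chance allows, each with a p-value under 7%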
STAT3 binder – binders of human STAT3; Small molecule microarray, His-STAT3 binding, anti-His fluorescence; calls only; actives 0.2% (n = 17,000);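 active = compounds whose four printed spots each show fluorescence over background unusually high for their array block, chance value under 7%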
The depositor's hits bear a star; i = inactive; . = not tested or not shown; + = active, no number.

SMILES | mut p53 react | NFkB SMM | Myc binder | mut p53 SMM | STAT3 binder
C[C@@H]1O[C@@H](O[C@H]2[C@H](O[C@H]3CC[C@@]4(C)C(CC[C@]5(C)C4CC=C4C6CC(C)(C)CC[C@]6(C(=O)O[C@@H]6O[C@H](CO[C@@H]7O[C@H](CO)[C@@H](O[C@@H]8O[C@@H](C)[C@H](O)[C@@H](O)[C@H]8O)[C@H](O)[C@H]7O)[C@@H](O)[C@H](O)[C@H]6O)CC[C@]45C)[C@]3(C)CO)OC[C@H](O)[C@@H]2O)[C@H](O)[C@H](O)[C@H]1O (some centres not stated) | 8.4 | i | i | i | i
Cc1nc(SCC(=O)c2ccccc2)c2sc3nc4c(cc3c2n1)COC(C)(C)C4 | 91.1* | i | i | i | i
Cc1cc(C)c(OCC(=O)Nc2cccc(NC(=O)c3ccccc3C)c2)c(Br)c1 | 4.8 | . | . | . | .
O=C1O[C@@H](c2ccccc2)[C@@H](c2ccccc2)N2[C@@H](c3ccc(O)cc3)[C@]3(C(=O)Nc4ccc(C#CC5(O)CCCCCC5)cc43)[C@@H](C(=O)N3CCCCCCC3)[C@H]12 | . | i | i | i | +
COc1ccccc1CN1CCN(Cc2ccc(OC)c(OC)c2OC)CC1 | -10.3 | i | i | i | i
CC(C)NC(=O)N(C)C[C@H]1OCCCC[C@@H](C)Oc2ccc(NC(=O)c3ccncc3)cc2C(=O)N([C@@H](C)CO)C[C@H]1C | 10.0 | + | i | i | i
C[C@H]1CN([C@@H](C)CO)C(=O)c2cccc(NS(=O)(=O)c3ccc(Cl)cc3)c2O[C@H]1CN(C)C(=O)Nc1ccc(C(F)(F)F)cc1 | -4.8 | i | i | i | i
C[C@@H]1CCCCO[C@@H](CN(C)C)[C@@H](C)CN([C@@H](C)CO)C(=O)c2cc(NS(=O)(=O)c3cccs3)ccc2O1 | 2.3 | i | i | i | i
C[C@@H]1CCCCO[C@@H](CN(C)C(=O)Nc2cccc3ccccc23)[C@H](C)CN([C@@H](C)CO)C(=O)c2cc(NC(=O)c3ccncc3)ccc2O1 | -30.9 | + | + | i | i
C[C@]1(O)CC[C@@H]2C(C(=O)O)=CO[C@@H](O[C@@H]3O[C@H](COC(=O)/C=C/c4ccc(O)c(O)c4)[C@@H](O)[C@H](O)[C@H]3O)[C@@H]21 | -2.1 | i | i | i | i
CC(C)NC(=O)Nc1ccc2c(c1)C(=O)N([C@@H](C)CO)C[C@H](C)[C@@H](CN(C)Cc1ccccc1)OCCCC[C@H](C)O2 | -12.8 | + | + | i | i
C[C@H]1CN([C@@H](C)CO)C(=O)CCCn2cc(nn2)CO[C@H]1CN(C)C(=O)Nc1ccccc1C(F)(F)F | 5.2 | i | i | i | i
CCN(CC)C(=O)c1cc(-c2ccc(Cl)c(Cl)c2)on1 | 72.4* | . | . | . | .
COc1ccc(OCC(=O)Nc2ccc(C)cc2[N+](=O)[O-])cc1 | 135.5* | . | . | . | .
C[C@H](CO)N1C[C@H](C)[C@@H](CN(C)C(=O)c2cnccn2)Oc2cc(C3=CCCC3)ccc2S1(=O)=O | 0.6 | . | . | . | .
Cc1cccc(OCC(=O)Nc2ccc(Cl)c(-c3nc4ccccc4s3)c2)c1 | 13.6 | . | . | . | .
CC(=O)NCCNC(=O)c1cc2ccccc2oc1=O | -2.0 | . | . | . | .
Cc1nonc1OCCNc1cc(N2CCOCC2)ccc1[N+](=O)[O-] | 19.9 | . | . | . | .
COc1ccc(NC(=O)C(C)Oc2cc(C)c(Cl)c(C)c2)c([N+](=O)[O-])c1 (configuration not stated) | -4.3 | . | . | . | .
O=C(NCc1nc2ccccc2[nH]1)c1ccccc1 | 94.4* | i | i | i | i
Cc1ccccc1OCC(=O)Nc1cc2nn(-c3ccccc3)nc2cc1Cl | 9.3 | i | i | i | i
C[C@@H]1CN([C@@H](C)CO)C(=O)Cc2cc(NC(=O)CCN3CCOCC3)ccc2O[C@H]1CN(C)Cc1ccc(-c2ccccc2)cc1 | -13.1 | i | + | i | i
Cc1cc(C)c(S(=O)(=O)NCC(=O)O)c(C)c1 | -9.3 | i | + | i | i
N#Cc1c(NC(=O)c2ccc(COc3ccccc3Cl)o2)sc2c1CCCC2 | 4.4 | i | i | i | i
COc1ccc(OCc2nnc3n2N=C(c2ccc(OC)c(OC)c2)C(c2ccccc2)S3)cc1 (configuration not stated) | -19.7 | i | i | i | i
NCCCN(Cc1ccco1)C1CCCC1 | 2.2 | i | + | i | i
Cc1cc(OCC(=O)Nc2ncn[nH]2)ccc1Cl | 78.3* | i | i | i | i
